# Several values for one entry are separate records, joined by “and”; a condition that tells them apart may be missing. Identical values can stand only once. Over roughly 2,900 compounds, “NF-kB SEAP reporter activity, fold change vs agonist alone” has its median near 0.99; the highest 2% begin near 2.6. The sample holds the highest values, similar compounds and a random draw of the others, so the mix is not that of the screen.
# Legend:
# RAW-Dual [1] = test: NF-kB SEAP reporter activity, fold change vs agonist alone; higher = enhanced NF-kB activity
# How it was run: (§1)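 Cytotoxic wells were those whose IncuCyte confluency was below 70% of agonist controls in both mask sets. The cells were RAW-Dual macrophages at 50,000 cells/well in DMEM on 384-well plates, dosed with 50 nL of library stock by pin tool, stimulated with a PRR agonist 1 h later, and kept at 37 °C, 5% CO2 for 20 hours. IRF and NF-κB reporter activity, as fold change over agonist-alone wells, came from supernatant read by QuantiLuc luminescence and QuantiBlue absorbance, respectively.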
# RAW-Dual [2] = test: NF-kB SEAP reporter activity, fold change vs agonist alone; cytotoxicity flag (confluency mask): not cytotoxic; higher = enhanced NF-kB activity
# How it was run: as §1
# RAW-Dual [3] = test: NF-kB SEAP reporter activity, fold change vs agonist alone; cytotoxicity flag (confluency mask): cytotoxic (confluency <70% of control); higher = enhanced NF-kB activity
# How it was run: as §1
# [4] = library stock concentration (final ~1000-fold dilution): 10 mM, cytotoxicity flag (confluency mask): not cytotoxic, agonist: Imiquimod (TLR7) […]
# [5] = library stock concentration (final ~1000-fold dilution): 10 mM, cytotoxicity flag (confluency mask): not cytotoxic, agonist: MPLA (TLR4) […]
# [6] = agonist: ODN 1826 (TLR9) 0.5 ug/mL
# [7] = agonist: Pam2CSK4 (TLR2/6) 0.1 ug/mL
# [8] = agonist: Pam3CSK4 (TLR2/1) 0.1 ug/mL
structure (smiles),measurement,setting,value
Cn1cc(-c2ccc3ncc(Cc4ccc5ncccc5c4)n3n2)cn1,NF-kB SEAP reporter activity,RAW-Dual [1]; [4],1.37
same,NF-kB SEAP reporter activity,RAW-Dual [1]; [5],1.23
Cn1cc(-c2ccc3ncc(Cc4ccc5ncccc5c4)n3n2)cn1 (library stock concentration (final ~1000-fold dilution): 10 mM),NF-kB SEAP reporter activity,RAW-Dual [2]; agonist: LPS (TLR4) 0.1 ug/mL,1.88
same,NF-kB SEAP reporter activity,RAW-Dual [2]; [6],1.35
same,NF-kB SEAP reporter activity,RAW-Dual [2]; [7],1.31
same,NF-kB SEAP reporter activity,RAW-Dual [2]; [8],1.47
COc1cc2ncc(-c3ccccc3)nc2cc1OC,NF-kB SEAP reporter activity,RAW-Dual [1]; [4],1.16
same,NF-kB SEAP reporter activity,RAW-Dual [1]; [5],1.39
COc1cc2ncc(-c3ccccc3)nc2cc1OC (library stock concentration (final ~1000-fold dilution): 10 mM),NF-kB SEAP reporter activity,RAW-Dual [2]; agonist: LPS (TLR4) 0.1 ug/mL,1.78
same,NF-kB SEAP reporter activity,RAW-Dual [2]; [6],1.28
same,NF-kB SEAP reporter activity,RAW-Dual [2]; [7],0.915
same,NF-kB SEAP reporter activity,RAW-Dual [2]; [8],0.864
COc1cc(OC)cc(N(CCNC(C)C)c2ccc3ncc(-c4cnn(C)c4)nc3c2)c1,NF-kB SEAP reporter activity,"RAW-Dual [1]; library stock concentration (final ~1000-fold dilution): 10 mM, cytotoxicity flag (confluency mask): cytotoxic (confluency <70% of control), agonist: Imiquimod (TLR7) […]",1.76
same,NF-kB SEAP reporter activity,"RAW-Dual [1]; library stock concentration (final ~1000-fold dilution): 10 mM, cytotoxicity flag (confluency mask): cytotoxic (confluency <70% of control), agonist: MPLA (TLR4) […]",2.21
COc1cc(OC)cc(N(CCNC(C)C)c2ccc3ncc(-c4cnn(C)c4)nc3c2)c1 (library stock concentration (final ~1000-fold dilution): 10 mM),NF-kB SEAP reporter activity,RAW-Dual [3]; agonist: LPS (TLR4) 0.1 ug/mL,3.64
same,NF-kB SEAP reporter activity,RAW-Dual [3]; [6],0.427
same,NF-kB SEAP reporter activity,RAW-Dual [3]; [7],1.06
same,NF-kB SEAP reporter activity,RAW-Dual [3]; [8],1.57
Br.COc1ccc2c3c1OC1CC(O)C=CC31CCN(C)C2 (stereo not drawn),NF-kB SEAP reporter activity,"RAW-Dual [1]; library stock concentration (final ~1000-fold dilution): 10 mM water, cytotoxicity flag (confluency mask): not cytotoxic, agonist: Imiquimod (TLR7) […]",0.936
same,NF-kB SEAP reporter activity,"RAW-Dual [1]; library stock concentration (final ~1000-fold dilution): 10 mM water, cytotoxicity flag (confluency mask): not cytotoxic, agonist: MPLA (TLR4) […]",0.997
Br.COc1ccc2c3c1OC1CC(O)C=CC31CCN(C)C2 (stereo not drawn) (library stock concentration (final ~1000-fold dilution): 10 mM water),NF-kB SEAP reporter activity,RAW-Dual [2]; agonist: LPS (TLR4) 0.1 ug/mL,1.12
same,NF-kB SEAP reporter activity,RAW-Dual [2]; [6],1.02
same,NF-kB SEAP reporter activity,RAW-Dual [2]; [7],1.12
same,NF-kB SEAP reporter activity,RAW-Dual [2]; [8],1.16
CC(C)C(C(=O)O)N1C(=O)/C(=C/c2ccc(Br)cc2)SC1=S (stereo not drawn),NF-kB SEAP reporter activity,RAW-Dual [1]; [4],0.992
same,NF-kB SEAP reporter activity,RAW-Dual [1]; [5],1.01
CC(C)C(C(=O)O)N1C(=O)/C(=C/c2ccc(Br)cc2)SC1=S (stereo not drawn) (library stock concentration (final ~1000-fold dilution): 10 mM),NF-kB SEAP reporter activity,RAW-Dual [2]; agonist: LPS (TLR4) 0.1 ug/mL,1.12
same,NF-kB SEAP reporter activity,RAW-Dual [2]; [6],0.953
same,NF-kB SEAP reporter activity,RAW-Dual [2]; [7],0.947
same,NF-kB SEAP reporter activity,RAW-Dual [2]; [8],1.05
CC1(C)C(C(=O)O)N2C(=O)CC2S1(=O)=O (stereo not drawn) (library stock concentration (final ~1000-fold dilution): 10 mM),NF-kB SEAP reporter activity,RAW-Dual [2]; agonist: LPS (TLR4) 0.1 ug/mL,1.04 and 0.881
same,NF-kB SEAP reporter activity,RAW-Dual [2]; [6],1.01 and 1.03
same,NF-kB SEAP reporter activity,RAW-Dual [2]; [7],0.96 and 1.14
same,NF-kB SEAP reporter activity,RAW-Dual [2]; [8],1.05 and 1.19
Cl.O=c1[nH]ccc2c(S(=O)(=O)N3CCCNCC3)cccc12,NF-kB SEAP reporter activity,RAW-Dual [1]; [4],1
same,NF-kB SEAP reporter activity,RAW-Dual [1]; [5],0.986
Cl.O=c1[nH]ccc2c(S(=O)(=O)N3CCCNCC3)cccc12 (library stock concentration (final ~1000-fold dilution): 10 mM),NF-kB SEAP reporter activity,RAW-Dual [2]; agonist: LPS (TLR4) 0.1 ug/mL,1.22
same,NF-kB SEAP reporter activity,RAW-Dual [2]; [6],0.968
same,NF-kB SEAP reporter activity,RAW-Dual [2]; [7],1.05
same,NF-kB SEAP reporter activity,RAW-Dual [2]; [8],1.23
CCN(CC)Cc1ccc2cc(COC(=O)Nc3ccc(C(=O)NO)cc3)ccc2c1.Cl.O,NF-kB SEAP reporter activity,RAW-Dual [1]; [4],0.805
same,NF-kB SEAP reporter activity,RAW-Dual [1]; [5],1.17
COc1ccc(Cn2ccc3ccc(C(=O)NO)cc32)cc1,NF-kB SEAP reporter activity,RAW-Dual [1]; [4],0.789
same,NF-kB SEAP reporter activity,RAW-Dual [1]; [5],0.903
COc1ccc(Cn2ccc3ccc(C(=O)NO)cc32)cc1 (library stock concentration (final ~1000-fold dilution): 10 mM),NF-kB SEAP reporter activity,RAW-Dual [2]; agonist: LPS (TLR4) 0.1 ug/mL,0.996
same,NF-kB SEAP reporter activity,RAW-Dual [2]; [6],0.62
same,NF-kB SEAP reporter activity,RAW-Dual [2]; [7],0.788
same,NF-kB SEAP reporter activity,RAW-Dual [2]; [8],0.588
CCN(CC)Cc1ccc2cc(COC(=O)Nc3ccc(C(=O)NO)cc3)ccc2c1.Cl.O (library stock concentration (final ~1000-fold dilution): 10 mM),NF-kB SEAP reporter activity,RAW-Dual [2]; agonist: LPS (TLR4) 0.1 ug/mL,7.02
same,NF-kB SEAP reporter activity,RAW-Dual [2]; [6],0.922
same,NF-kB SEAP reporter activity,RAW-Dual [2]; [7],1.87
same,NF-kB SEAP reporter activity,RAW-Dual [2]; [8],1.04
COCc1ccc(-c2ccc3ncc(C(N)=O)c(NC(C)C4CCOCC4)c3c2)cn1 (stereo not drawn) (library stock concentration (final ~1000-fold dilution): 10 mM),NF-kB SEAP reporter activity,RAW-Dual [2]; agonist: LPS (TLR4) 0.1 ug/mL,1.75
same,NF-kB SEAP reporter activity,RAW-Dual [2]; [6],1.19
same,NF-kB SEAP reporter activity,RAW-Dual [2]; [7],1.45
same,NF-kB SEAP reporter activity,RAW-Dual [2]; [8],2.13
COCc1ccc(-c2ccc3ncc(C(N)=O)c(NC(C)C4CCOCC4)c3c2)cn1 (stereo not drawn),NF-kB SEAP reporter activity,RAW-Dual [1]; [4],0.993
same,NF-kB SEAP reporter activity,RAW-Dual [1]; [5],1.35
